Screening data: PubChem BioAssay, National Center for Advancing Translational Sciences (NCATS)
In the library only some 2.5% were active in any assay of this set; here they are far more common.
Cruzain noTriton: cruzain (T. cruzi) inhibition without detergent | P25779 | purified cruzain, Z-FR-AMC fluorescence, no detergent | Potency, µM, for inactives: max response, negative = inhibition, actives largely listed as inhibitors | hit rate 2.3% among 200,000 | AID 1476;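 also: plate controls were enzyme without inhibitor for no effect and buffer without enzyme for full effect; nearly all actives have a fitted effect of over 40% in size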
Target sequence (P25779 123-467 limits assumed): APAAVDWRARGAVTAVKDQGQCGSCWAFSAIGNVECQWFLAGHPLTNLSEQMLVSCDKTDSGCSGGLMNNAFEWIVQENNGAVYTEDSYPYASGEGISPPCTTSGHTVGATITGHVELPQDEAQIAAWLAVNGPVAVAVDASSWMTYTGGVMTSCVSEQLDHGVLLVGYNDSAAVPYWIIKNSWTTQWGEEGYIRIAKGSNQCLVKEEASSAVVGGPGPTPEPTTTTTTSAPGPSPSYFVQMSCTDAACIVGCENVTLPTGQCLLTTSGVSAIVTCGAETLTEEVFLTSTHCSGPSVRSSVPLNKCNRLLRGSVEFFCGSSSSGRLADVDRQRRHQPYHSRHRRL
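Detergent-free condition (0.00005% Triton X-100) in acetate buffer pH 5.5 with DTT. 1.5 nM enzyme and compound were pre-mixed 15 min, then 2 uM Z-FR-AMC substrate added; reaction progress from fluorescence change between first and third reads (60 s).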
Cruzain Triton: inhibitors of Trypanosoma cruzi cruzain with detergent. hit rate 0.43% among 200,000. P25779. Potency, µM, for the others: max response, negative = inhibition, actives largely listed as inhibitors. purified cruzain, Z-FR-AMC fluorescence, 0.01% Triton;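 also: plate controls were neutral wells for no effect and buffer without enzyme for full effect; nearly all actives have a fitted effect of over 40% in size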
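Detergent-containing run (0.01% Triton X-100) in acetate buffer pH 5.5 with 5 mM DTT: enzyme at 1.5 nM final, 15 min compound preincubation at room temperature, then 2 uM Z-FR-AMC substrate. Activity taken as 60 s fluorescence increase at 360/450 nm.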
An asterisk follows results filed as active; u = inconclusive. Calls follow the shape of the dose curve; as a rule, active = well fitted curve in the direction sought with a large enough effect; inconclusive = small, poorly fitted or top-dose-only effect, or another doubt; inactive = no such curve, though single readings can be large; an effect the other way counts as inactive or inconclusive. Potency is read from the fitted curve at half-maximal effect.

SMILES	Cruzain noTriton	Cruzain Triton
COc1ccc(S(=O)(=O)n2nc(OC(=O)c3ccccc3)cc2N)cc1	-16%	-15%
CCCCC(CC)COCCCN (centres undefined)	-3%	0%
COCCn1c(C)cc(O)c(C(c2ccc(Cl)cc2)N2CCCCC2)c1=O (centres undefined)	21%	-2%
CCOC(=O)c1ccccc1NC(=O)c1cc(S(=O)(=O)N2CCOCC2)ccc1F	u	-4%
Cc1ccc(Cl)c(OCC(=O)Nc2ccc3c(c2)OCCO3)c1	-6%	-1%
CCc1cccc(NC(=O)C2CCCN2S(=O)(=O)c2ccc3nc(-c4ccccc4)[nH]c3c2)c1 (centres undefined)	3%	-5%
O=c1ccn(Cc2ccccc2)c(=O)n1Cc1ccccc1	3%	-4%
COc1ccc(Br)cc1/C=N/NC(=O)c1ccc(COc2ccc3c(c2)CCC3)o1	-26%	-10%
O=C(CSc1nnc(SCc2cccc3ccccc23)s1)c1ccc2c(c1)OCO2	25µM*	-2%
COC(=O)c1ccc(C(NC(=O)OCc2ccccc2)/C(F)=C/[C@@H](C)C(=O)NCc2ccc(-c3ccccc3)cc2)cc1 (some centres undefined)	10µM*	2%
O=c1c2ccccc2nc(SCc2nc(-c3ccccc3)no2)n1-c1ccc(F)cc1	25µM*	-3%
COc1cccc(NC(=O)C(=O)N/N=C/c2cc(C)n(-c3ccc(Cl)c(Cl)c3)c2C)c1	16µM*	0%
CCOc1ccc(C2C(C#N)=C(N)SC(N)=C2C#N)cc1OCC	-1%	-11%
Cc1cc(-c2ccc(Cl)cc2)n2nc(N)nc2n1	12%	-10%
CCOc1ccc(C(=O)COC(C)=O)cc1	-7%	2%
COc1ccc(Cl)cc1NC(=O)CN(c1cccc(C)c1C)S(=O)(=O)c1ccccc1	-26%	-4%
O=C1c2ccccc2C(Nc2ccc3c(c2)OCO3)N1Cc1ccc2c(c1)OCO2 (centres undefined)	25µM*	-4%
N#Cc1ccc(C(=O)Nc2cc(S(=O)(=O)N3CCCC3)ccc2OCC(F)(F)F)cc1	8%	-1%
CC(C)NC(=O)COC(=O)CNC(=O)c1cc(Cl)cc([N+](=O)[O-])c1	7.9µM*	7.9µM*
CC(C)c1ccc(NC(=O)CSc2ncccc2C(=O)Oc2cccc([N+](=O)[O-])c2)cc1	16µM*	-7%
COC(=O)C1(C(=O)OC)Cc2conc2[C@H]1c1ccccc1	-6%	0%
Cc1ccc(C)c(NC(=O)C(=O)NCCc2csc(-c3cccc(F)c3)n2)c1	-9%	0%
CC1CCC(C(=O)NC(C(=O)OCC(=O)c2ccccc2)C(C)C)CC1 (centres undefined)	u	16µM*
COc1ccc(NC(=S)NNc2ccc([N+](=O)[O-])cc2S(=O)(=O)Nc2ccc(C)cc2C)cc1	25µM*	-14%
COc1ccc(/C=N/n2cc(-c3ccccc3)nc2N)cc1	u	-5%
SMILES	Cruzain noTriton	Cruzain Triton
O=C(CCSCc1cccc(Cl)c1)NCc1ccccc1Cl	14%	0%
O=C(CSc1ccccn1)c1ccc2c(c1)OCO2	-9%	-1%
CCOc1ccc(NC(=O)N2CCN(C(=O)c3nsc4ccccc34)CC2)cc1	7%	-5%
Cc1ccc(NC(=O)c2c(NC(=O)c3ccccc3Cl)sc3c2CCC3)cc1	u	-1%
CC1CCN(c2cc(N3CCC(C)CC3)c([N+](=O)[O-])cc2/C=C(\C#N)c2nn(-c3ccccc3)c(N)c2C#N)CC1	2µM*	0%
CCOc1ccc(C(=O)NCC(=O)OCC(=O)N2CCCCC2)cc1	0%	-11%
Cc1cccc(CC(=O)NC2CC(=O)N(c3cccc(F)c3)C2)c1 (centres undefined)	13%	1%
c1ccc(-c2noc(-c3ccccc3-c3ccccc3)n2)cc1	-9%	-4%
Cn1c(N)c(C(=O)COC(=O)c2cc(-c3ccccc3)nc3ccccc23)c(=O)n(C)c1=O	u	0%
CCOC(=O)c1cc(-c2ccccc2)n(-c2cccc(C(=O)NC(C)(C)C)c2)c1C	-1%	0%
COc1ccc(C2=C(C)C(=O)N(Cc3ccc(C(=O)Nc4cc(C)ccc4C)cc3)S2(=O)=O)cc1	u	-8%
COc1ccc2c(c1)C(c1ccccc1OC)CC(=O)O2 (centres undefined)	u	-16%
CC(C)c1ccc(NC(=O)CN2C(=O)C3(SCC(=O)N3c3ccc(F)cc3)c3ccccc32)cc1 (centres undefined)	u	-8%
CCc1c(C)sc(NC(=O)CCc2ccc(OC)cc2)c1C(N)=O	1%	-1%
Cc1cccc(-c2nnn3c2nc(NCCc2ccc(S(N)(=O)=O)cc2)c2cc(Cl)ccc23)c1	4%	0%
CCCCCCOc1ccc(/C=c2\s/c(=C(/C#N)C(=O)NCc3ccco3)n(-c3ccccc3)c2=O)cc1	3.2µM*	-1%
C/C=C1/C(=O)C[C@H]2[C@@H]3CCC4=CC(=O)CC[C@]4(C)[C@H]3CC[C@]12C	5%	-1%
CCCN(CC1CC1)C(=O)CSc1nnc(-c2cc(-c3cccs3)nc3ccccc23)o1	16µM*	-4%
O=C(NCc1ccccc1F)c1cccc(NC(=O)N2CCSc3ncccc32)c1	-9%	-14%
CCOC(=O)c1cc(S(=O)(=O)Nc2ccccc2)[nH]n1	6%	2%
Cc1ccc(NC(=O)C(Cc2ccccc2)NS(=O)(=O)c2cccs2)cc1Cl (centres undefined)	13µM*	-1%
COc1ccc(OC)c(Nc2nc(-c3sc(NC(=O)C(C)(C)C)nc3C)cs2)c1	-2%	-1%
Cc1cccc(S(=O)(=O)Nc2nc3ccccc3nc2Nc2ccc3c(c2)OCO3)c1	16µM*	-6%
CCOC(=O)C1=C(N)n2c(s/c(=C\c3cccs3)c2=O)=C(C(=O)OCC)C1c1cccs1 (centres undefined)	2µM*	-4%
Fc1cccc(CSc2ncnc3c2ncn3[C@H]2CCCS2)c1	-2%	2%
SMILES	Cruzain noTriton	Cruzain Triton
COC(=O)c1ccc(-c2nc3ccccc3o2)cc1	7%	2%
CCOc1ccc(NC(=O)CSc2nc3c(c(=O)[nH]2)CCCC3)cc1	-3%	-3%
CCN(CC)CCCCn1c(-c2ccccc2)nc2c(NCc3ccccc3)nc(C)nc21	-4%	-14%
Cc1ccc2nc(NC(=O)C3CCN(S(=O)(=O)c4cccc5nsnc45)CC3)sc2c1	u	-6%
CC(C)c1ccc(NC(=O)c2cnc3sc(N4CCCC4)nn3c2=O)cc1	10%	-1%
Cc1ccc(C(=O)C(OC(=O)CN2C(=O)c3ccccc3C2=O)c2ccccc2)cc1 (centres undefined)	u	3%
COc1ccc(CNc2nc(-c3ccccc3OC)nc3ccccc23)c(OC)c1	-29%	-1%
Cc1ccc(C(=O)NN2C(=O)/C(=C/c3cn(C)c4ccccc34)SC2=S)cc1	10µM*	1%
CCCCNC(=O)c1cc2c(=O)n3cccc(C)c3nc2n(Cc2ccncc2)c1=N	u	22µM*
COc1ccc(-c2nn(-c3ccccc3)cc2/C=N/NC(=O)c2ccc(Br)o2)cc1	25µM*	0%
COCc1oc2ccc(NS(=O)(=O)c3ccc(C)cc3)cc2c1C(=O)OC	-12%	-9%
COc1cccc(CNC(=O)Cn2ncn3nc(-c4cccs4)cc3c2=O)c1OC	-11%	0%
